Compound activity (PubChem BioAssay)
IP6K1 inh – blocks human inositol hexakisphosphate kinase 1 | Q92551 | IP6K1 kinase, ADP-Glo luminescence, 2 h; hits give low values | activity change, % (series mostly up to about 58 µM) | 0.81% of 140,000 active | AID 1645851; in the data active = activity change below about -25%; also: % is scaled to controls: 0 for no effect and ±100 for the full control effect
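ADP-Glo luminescence measures ADP made by human IP6K1 during a 2 h RT reaction with ATP/IP6 (mix at 1.3 mM/130 uM); top library doses 57.5 and 19.1 uM final.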
KDM5B inh – blocks human KDM5B histone demethylase activity. KDM5B demethylase, FDH-coupled NADH fluorescence (FDH is formaldehyde dehydrogenase). Potency, µM (titrated, usually from 57.7 µM), hits mostly inhibitors. 2.6% of 220,000 active; also: potency is read from the fitted curve at half-maximal effect; 0% is about no effect; nearly all actives have a fitted effect of over 70% in size
Target sequence (Q9UGL1 whole entry, looked up): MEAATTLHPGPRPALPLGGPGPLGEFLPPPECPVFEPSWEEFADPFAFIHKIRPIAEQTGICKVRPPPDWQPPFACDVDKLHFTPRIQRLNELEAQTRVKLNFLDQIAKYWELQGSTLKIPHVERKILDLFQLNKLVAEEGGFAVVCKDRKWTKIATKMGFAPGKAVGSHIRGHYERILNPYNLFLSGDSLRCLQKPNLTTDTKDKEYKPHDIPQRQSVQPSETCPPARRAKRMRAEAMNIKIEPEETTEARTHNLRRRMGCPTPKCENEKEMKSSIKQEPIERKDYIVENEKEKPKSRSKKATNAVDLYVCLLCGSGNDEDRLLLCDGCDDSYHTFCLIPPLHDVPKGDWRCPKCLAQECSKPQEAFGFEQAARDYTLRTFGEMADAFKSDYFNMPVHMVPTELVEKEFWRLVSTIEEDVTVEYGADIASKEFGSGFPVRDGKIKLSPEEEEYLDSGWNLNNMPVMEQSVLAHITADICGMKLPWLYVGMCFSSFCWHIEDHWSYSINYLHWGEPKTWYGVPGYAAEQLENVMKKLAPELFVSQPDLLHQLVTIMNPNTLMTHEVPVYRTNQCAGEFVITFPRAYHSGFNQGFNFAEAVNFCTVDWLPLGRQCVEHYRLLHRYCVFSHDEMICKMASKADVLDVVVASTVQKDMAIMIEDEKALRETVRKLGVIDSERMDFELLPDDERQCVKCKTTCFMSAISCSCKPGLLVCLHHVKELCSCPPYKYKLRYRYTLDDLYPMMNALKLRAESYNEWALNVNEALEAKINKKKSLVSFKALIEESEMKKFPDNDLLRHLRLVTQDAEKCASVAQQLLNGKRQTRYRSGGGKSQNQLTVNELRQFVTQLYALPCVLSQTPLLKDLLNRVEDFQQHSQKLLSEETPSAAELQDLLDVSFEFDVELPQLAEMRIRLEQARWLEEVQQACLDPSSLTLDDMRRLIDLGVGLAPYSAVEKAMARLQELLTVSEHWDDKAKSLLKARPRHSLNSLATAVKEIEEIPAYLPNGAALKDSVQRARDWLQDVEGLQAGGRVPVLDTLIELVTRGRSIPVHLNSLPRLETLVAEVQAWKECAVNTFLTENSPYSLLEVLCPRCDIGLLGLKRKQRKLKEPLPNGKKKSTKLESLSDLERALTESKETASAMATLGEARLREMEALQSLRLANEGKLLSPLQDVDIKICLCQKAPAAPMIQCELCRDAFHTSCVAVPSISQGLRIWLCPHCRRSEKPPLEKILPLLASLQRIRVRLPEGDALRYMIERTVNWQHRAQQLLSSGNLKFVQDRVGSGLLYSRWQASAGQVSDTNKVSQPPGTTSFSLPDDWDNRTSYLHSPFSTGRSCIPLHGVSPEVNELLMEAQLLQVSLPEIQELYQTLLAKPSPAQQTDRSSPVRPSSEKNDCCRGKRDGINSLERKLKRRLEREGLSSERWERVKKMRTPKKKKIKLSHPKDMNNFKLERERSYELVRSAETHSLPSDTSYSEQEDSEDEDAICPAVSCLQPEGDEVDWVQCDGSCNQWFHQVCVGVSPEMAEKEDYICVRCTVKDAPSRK
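KDM5BΔAP (200 nM final) in 50 mM HEPES pH 7.5, 0.01% Tween-20 was preincubated 10 min at RT with compound over a concentration range. Substrate mix (H3K4me3 12.5 µM, α-KG 25 µM, Fe²⁺, ascorbate, NAD⁺, FDH) was added, and NADH fluorescence change over 30 min gave dose-response curves.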
SNCA expr inhib – SNCA gene expression inhibition; HEK-293 SNCA-luciferase knock-in, luminescence, 24 h; Potency, µM (series often up to 57.2 µM), inactives show at the top dose activity change, negative = inhibition, hits mostly inhibitors; 0.17% of 140,000 active; AID 1671194;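 also: potency is read from the fitted curve at half-maximal effect; plate controls were DMSO cells for no effect and cell-free wells for full effect; nearly all actives have a fitted effect of over 45% in size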
SNCA viab count – counter-screen for SNCA expression inhibitors: cell viability | HEK-293-SNCA-luc viability, GF-AFC fluorescence, 24 h | AID 1671193 | Potency, µM (titrated, usually from 57.1 µM), without a hit: at the top dose activity change, negative = cytotoxicity, usual class: cytotoxic | 0.12% of 150,000 active;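 also: potency is read from the fitted curve at half-maximal effect; 0% = DMSO-treated cells and -100% = medium-only wells without cells; nearly all actives have a fitted effect of over 30% in size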
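HEK-293-SNCA-luc cells (1500/well) plated 24 h, then exposed 24 h to a dilution series; GF-AFC added 30 min at 37C, fluorescence 405/540 nm; normalised to medium-only and DMSO wells, Hill fit.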
IP6K1 inh cnf – confirmation of human IP6K1 inhibitors. shares compounds with IP6K1 inh. recombinant IP6K1 kinase, ADP-Glo luminescence, 2 h. Potency, µM (series often up to 49 µM), without a hit: at the highest dose activity change, negative = inhibition, hits mostly inhibitors. 13% of 1,200 active; also: potency is read from the fitted curve at half-maximal effect; % is scaled to controls: 0 for no effect and ±100 for the full control effect; nearly all actives have a fitted effect of over 65% in size
The depositor's hits bear a star; i = inactive; ? = inconclusive; . = not tested or not shown; [ ] = remark or other dose. This is a sample that favours compounds with a hit; in the whole collection about 2.8% have one here. Unless noted, calls follow the shape of the dose curve; as a rule, active = well fitted curve in the direction sought with a large enough effect; inconclusive = small, poorly fitted or top-dose-only effect, or another doubt; inactive = no such curve, though single readings can be large; an effect the other way counts as inactive or inconclusive.

SMILES	IP6K1 inh	KDM5B inh	SNCA expr inhib	SNCA viab count	IP6K1 inh cnf
CC(C)Nc1ccc2nnc(-c3ccc(F)cn3)n2n1	-26*	?	-5%[87.6 µM]	4%[87.6 µM]	3%[92.2 µM]
COCc1cc(C)nc2sc3c(c12)NC(c1ccccc1C(=O)O)N(c1ccc(OC)cc1)C3=O (centres undefined)	-31*	?	82%	18%	-2%
COCCN1Cc2nc(-c3cc(F)cc(F)c3)ccc2OCC1=O	-7	i	-24%[87.6 µM]	-5%[87.6 µM]	.
O=C(Nc1ccc(Cl)cc1)c1nc2c(o1)CCN(Cc1ccncc1)CC2	2	i	1%[87.6 µM]	-7%[87.6 µM]	.
Cc1[nH]c(C=C2C(=O)Nc3ccc(S(=O)(=O)Cc4c(Cl)cccc4Cl)cc32)c(C)c1C(=O)N1CCC[C@H]1CN1CCCC1	.	.	?	-17%	-11%
COc1ccc(N2CCN(C(=O)C3CCN(S(=O)(=O)c4cnc[nH]4)CC3)CC2)cc1	-29*	i	5%	-9%	13%
CN(C)CC(=O)N1Cc2ccccc2CC2(CCN(CC3CCNCC3)C2)C1 (centres undefined)	-27*	i	-5%	1%	?
O=c1nc(-c2ccccn2)sc2ccccc12	-54*	.	.	-13%	-18%
CCNc1ncnc2sc3c(c12)CCN(Cc1cccnc1)C3	-3	?	-20%	2%	.
O=C(NCc1cc(F)cc(F)c1)c1nc(-c2ccc(F)cc2)c2ccccn12	25	?	11%	10%	.
COCCOc1ncccc1-c1noc([C@@H]2CCCN2Cc2ccc(C(=O)O)cc2)n1	-2	?	-5%[87.6 µM]	-2%[87.6 µM]	.
COc1ccc(-c2nc(-c3c(C)noc3C)cc3c2cc(C)n3CCN(C)C)cc1OC	-7	i	-18%[87.6 µM]	-21%[87.6 µM]	.
COc1cc(C2c3c(oc4ccccc4c3=O)C(=O)N2c2nnc(C(C)C)s2)cc(OC)c1OC (centres undefined)	-26*	i	-1%	-7%	6%
CC1(C(=O)NCCN2CCOCC2)CCc2cnc(NCc3ccccc3)nc21 (centres undefined)	-4	?	-11%[87.6 µM]	7%[87.6 µM]	.
CCOc1ccc2oc(=O)cc(CN(C)Cc3ccccc3)c2c1	.	i	.	.	.
COC(=O)c1ccc(NC(=O)CN(C)S(=O)(=O)c2ccc(Br)s2)cc1	-45*	i	-28%	-4%	?
c1ccc(CN2CCNc3cc(-c4ccncc4)ncc3C2)cc1	-15	i	-15%[87.6 µM]	-10%[87.6 µM]	.
Cc1cc(C)cc(NC(=S)NNC(=O)C(c2ccccc2)c2ccccc2)c1	.	i	.	.	.
COC(=O)c1c(C)[nH]c(C(=O)C(C)Cl)c1C (centres undefined)	.	i	.	.	.
COc1ccc(-c2nc(SCC(=O)Nc3cccc(C(C)=O)c3)n[nH]2)cc1	-33*	i	-1%	-23%	?
COc1cccc(-c2ccc(C(=O)NCCNC(=O)c3ccccc3F)cc2)c1	18	.	.	.	.
Fc1cc(-c2cccc3ncc(-c4cnn(C5CCNCC5)c4)nc23)cc(F)c1CN1CCOCC1	12	.	?	?	-4%
CC1=NN(c2ccccc2)C(=O)C1	-32*	.	-29%[25.6 µM]	5%	-14%
COc1ccc(N2C(=O)CSC23C(=O)N(C)c2ccccc23)cc1Cl (centres undefined)	-26*	?	-14%	-1%	-18%
N#C/C(=C\c1cc(Br)c(O)c(Br)c1)c1nc2ccccc2c(=O)[nH]1	-29*	?	-27%	-3%	1.8µM*
SMILES	IP6K1 inh	KDM5B inh	SNCA expr inhib	SNCA viab count	IP6K1 inh cnf
Cc1cc(O)c(C(=O)c2cccs2)c(=O)o1	.	i	.	.	.
O=C(Cc1c[nH]c2ncc(-c3ccc(F)c(Cl)c3)cc12)NCc1cccnc1	-26*	32µM*	-19%[87.6 µM]	-18%[87.6 µM]	?
CC(C)OCCCNC(=O)CCCN1C(=O)CCn2nc(-c3cccn3C)cc21	-34*	?	-1%	12%	11%
COCCOc1ncccc1-c1noc([C@@H]2CCCN2Cc2ccc(CO)o2)n1	-12	?	-11%[87.6 µM]	-1%[87.6 µM]	.
COc1ccc(Cl)cc1-c1ccc2c(c1)C(=O)N1CC[C@H](N)C[C@H]1C(=O)N2	-11	?	-22%[87.6 µM]	-1%[87.6 µM]	.
COC(=O)N1CC2(Cc3ccccc3N(C(C)=O)C2)C1	-25*	i	16%[87.6 µM]	19%[87.6 µM]	1%
Cc1nc(-c2ccc(C)c(S(=O)(=O)N3CCC(C(=O)Nc4ccc(Cl)cc4)CC3)c2)no1	-26*	i	?	-1%	4%
Cc1ccc(C(=O)Nc2ccc(-c3nc4ccccc4s3)cc2)c(C)c1	.	i	.	.	.
CCOc1ccc(CN2CCN(Cc3ccc4c(c3)c3ccccc3n4CC)CC2)cc1	-32*	?	-2%	-4%	7%
Cc1nnsc1C(=O)Oc1ccc(Cl)cc1	-26*	?	-11%	6%	-4%
Oc1ccccc1CN1CCNc2cc(Nc3ccccc3)ncc2C1	-15	i	16%[87.6 µM]	?	.
NCCCN1C(=O)CC[C@H]2CN(C(=O)c3coc4ccccc34)CC[C@H]21	-8	i	-12%	3%	.
CC(=O)NC1(C)CCN(Cc2ccc(-c3ccc4ccccc4c3)cc2)C1 (centres undefined)	-1	?	?	-10%[87.6 µM]	.
COc1nc2ccccc2nc1N1CCC(C(=O)Nc2cccc(F)c2)CC1	.	i	.	.	.
CN1CCCC2(C1)CN(Cc1cccnc1)c1ccc(C(=O)NCC3CCCCC3)cc12 (centres undefined)	4	i	?	-6%[87.6 µM]	.
O=C(O)CNC1CCCC1	.	i	.	.	.
CCc1ccc(S(=O)(=O)c2cnc(SCC(=O)Nc3ccc(OC)cc3OC)[nH]c2=O)cc1	-28*	?	7%	24%	?
COc1ccc(OC(=O)c2nc(SCc3ccccc3F)ncc2Cl)cc1	-34*	?	?	12%	8%
Cc1ccc(Cn2c(-c3ccccc3)nc3ccccc32)cc1	-27*	?	24%	10%	-15%
NC(=O)Cc1c[nH]c2ncc(-c3ccc4c(c3)OCO4)cc12	-47*	35µM*	13%[87.6 µM]	11%[87.6 µM]	15µM*
O=C(NCc1ccc(F)cc1)c1nc(-c2cc(Cl)cc(Cl)c2)c2ccccn12	35	i	-18%	-1%	.
Cc1cc(C)cc(C(=O)NCc2nnc3cc(-c4nc(C5CC5)no4)ccn23)c1	14	i	-14%	-3%	.
Cc1cn2nc(C(=O)NC3CCCC3)cc2c(N2CCCC2)n1	-16	i	19%	9%	.
Cc1ccc(CCNC(=O)CCn2nc(-c3ccc(Cl)cc3)ccc2=O)cc1	-28*	?	21%	-1%	-6%
COc1ccccc1Cn1c(=O)c(C(=O)N2CCN(C(C)=O)CC2)nc2cccnc21	3	.	11%	-1%	.
CN1C(=O)N[C@H](Cc2c[nH]c3c(Cl)cccc23)C1=O	.	.	.	.	-5%
CCN(CC)C(=O)[C@@H]1CCC[C@@H](NC(=O)c2ccc(C#N)cc2)CN(C)C(=O)C1	7	i	9%[87.6 µM]	3%[87.6 µM]	.
